# Assay results reported in the supplement of paper PMC6555819.
# What was measured:
# Experiment in all cases: PBM binding z-score (relative to random genomic background probes); higher = stronger binding; sequences stand for … in GC…GCGATTGACAGCGTAGAATGAAGG
# [1] = system: PPARg:RXRa DBDmut IVT, anti-RXR (DBD mutation: RXRa K156A/R161A, NR concentration 270 nM, RXRa partner concentration 90 nM)
# Outline: (§1)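 Binding z-scores were set against random background probes. The data came from custom Agilent 4×180K protein-binding microarrays carrying double-stranded probes with 34-nt variable regions, incubated 1 h with ligand-free nuclear receptor dimers. Partner-specific antibodies detected binding, and scanned fluorescence was regression-normalized.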
# [2] = system: PPARg:RXRa IVT, anti-PPARg (NR concentration 270 nM, RXRa partner concentration 90 nM)
# Outline: as §1
# [3] = system: PPARg DBDmut:RXRa IVT, anti-PPARg (DBD mutation: PPARg1 K132A/R137A, NR concentration 270 nM, RXRa partner concentration 90 nM)
# Outline: as §1
# [4] = system: PPARg DBDmut IVT, anti-PPARg (DBD mutation: PPARg1 K132A/R137A, NR concentration 270 nM)
# Outline: as §1
# [5] = system: PPARg homodimer (NR concentration 180 nM)
# Outline: as §1
# [6] = system: PXR:RXRa (NR concentration 270 nM, RXRa partner concentration 90 nM)
# Outline: as §1
# [7] = system: PXR homodimer (NR concentration 270 nM)
# Outline: as §1
# [8] = system: RARa:RXR (NR concentration 270 nM, RXRa partner concentration 90 nM)
# Outline: as §1
# [9] = system: RARa homodimer (NR concentration 270 nM)
# Outline: as §1
# [10] = system: RARb:RXRa (NR concentration 270 nM, RXRa partner concentration 90 nM)
# Outline: as §1
# [11] = system: RARb homodimer (NR concentration 270 nM)
# Outline: as §1
# [12] = system: RARg:RXRa (NR concentration 270 nM, RXRa partner concentration 90 nM)
# Outline: as §1
# [13] = system: RARg homodimer (NR concentration 270 nM)
# Outline: as §1
# [14] = system: RXRa DBDmut IVT, anti-RXR (DBD mutation: RXRa K156A/R161A, NR concentration 90 nM)
# Outline: as §1
# [15] = system: RXRa homodimer (NR concentration 180 nM)
# Outline: as §1
# [16] = system: THRa:RXRa (NR concentration 90 nM, RXRa partner concentration 90 nM)
# Outline: as §1
# [17] = system: THRa homodimer (NR concentration 90 nM)
# Outline: as §1
# [18] = system: VDR homodimer (NR concentration 270 nM)
# Outline: as §1
Sequence,PBM binding z-score [1],PBM binding z-score [2],PBM binding z-score [3],PBM binding z-score [4],PBM binding z-score [5],PBM binding z-score [6],PBM binding z-score [7],PBM binding z-score [8],PBM binding z-score [9],PBM binding z-score [10],PBM binding z-score [11],PBM binding z-score [12],PBM binding z-score [13],PBM binding z-score [14],PBM binding z-score [15],PBM binding z-score [16],PBM binding z-score [17],PBM binding z-score [18]
TCTGCTTGGTCAGTTGGTCAGCTAACGAGCTGCC,0.546,0.646,-0.341,0.287,-1.35,-0.535,-1.14,-0.645,-1.41,0.775,0.226,-0.172,-0.0396,-0.00109,-0.439,-0.465,-0.841,-1.2
CAAACTCGGTCAAAGGTCAAAGTCGAGCCAACCA,5.71,7.61,1.95,3.41,6.43,6.69,2.5,8.37,3.33,5.43,5.08,8.4,6.7,2.48,9.27,4.33,1.31,3.31
CTACCAAGGTGAACAAGGTCGTTGATTACTATTC,2.26,2.58,0.576,0.29,0.831,2.96,1.95,2.45,0.346,2.16,2.1,1.73,1.67,1.41,1.91,3.2,1.81,2.28
TCTAGCAGGCCAGAGGGTCACTCTAGAGGTACGG,0.721,0.95,-0.508,-0.98,0.476,1.24,-0.322,2.07,-0.492,2.27,2.57,2.42,1.97,0.248,2.34,1.4,-0.529,0.422
TCTCGGAGGACACGAAGGTCACAGCTTTCCAGAG,1.84,2.4,0.166,-0.192,2.75,3.96,2.33,3.8,0.474,3.97,4.54,4.52,4.93,1.47,3.74,3.86,1.77,2.9
ACAGAAAGGTGAGTGAAGGTAACTCAGCTGGACG,1.69,1.91,0.587,-0.401,0.248,0.345,-0.335,0.81,0.239,2.47,1.15,1.58,1.59,-0.371,1.28,2.58,-0.361,-0.509
CCTTATGGGTCACTGACAGGTTATAGCATTTGGA,5.9,6.16,0.901,0.187,2.16,2.86,0.162,3.89,0.956,3.8,3.37,5.28,3.89,1.05,4.43,2.59,0.464,0.502
CCTCGGAGGACAATAGGAGGTCAGAGCTGCCAGA,-0.0175,0.979,-0.47,-1.32,1.01,1.76,0.364,2.08,-0.149,2.29,3.18,2.71,2.63,-0.00493,1.64,2.43,0.711,0.843
TCAGATAGGTAAATGCTAGGTGAAAGTCCGATCT,2.06,0.684,0.761,0.0198,0.547,0.13,-0.341,0.568,-0.137,0.156,0.292,0.258,0.0345,1.06,0.464,1.22,-0.0517,-0.287
GCTGCTACGTCAGGTTGGTCAGCTAACGGGTACG,-0.264,-0.651,-0.712,-1.19,-0.583,-0.691,-0.732,-0.51,-1.16,-0.154,-0.00672,-0.503,-0.278,-0.049,-0.469,-0.38,-0.55,-0.226
ATCTCTAGTTAAAAGTTCAGTGAATCCCGAGGAT,0.0721,0.398,0.853,1.16,1.56,1.9,2,1.03,1.8,2.2,2.34,1.3,1.76,0.966,0.844,0.672,0.242,2.12
ATCTCTCGGTAAAAGTTCAGTGAATCCCGAGGAT,-0.48,1.24,1.23,1.28,1.06,1.92,1.71,0.639,0.811,2.4,2.43,1.76,2.03,0.823,0.954,0.761,0.0329,1.74
CCTACTGGGCCAAACGTCATTGATTCCAATGCTC,6.22,3.97,-0.542,-0.413,0.259,-0.508,-0.633,0.0892,-0.153,0.179,-0.184,-0.00983,-0.146,0.278,0.000676,-0.343,-0.264,-0.254
CCTTACGGGTCAAGGTTAAAGCACGGGTGGTACG,1.83,3.82,0.996,0.275,3.27,3.65,0.419,4.78,1.39,4.12,3.57,5.08,4.78,0.827,5.39,3.06,1.01,1.43
CCTTACGGGTCATTCCAGGTTATAGCATCGGAGT,2.86,3.39,0.145,-0.0638,1.34,5.52,0.529,3.91,0.74,3.51,3.03,4.52,4.25,2.86,5.2,5.12,0.692,2.59
TCTATTAGTTGAGGGGCAACCGACGAGTCCGTTT,2.72,0.341,0.599,1.29,1.09,0.857,0.479,0.515,0.621,0.903,0.835,0.29,0.252,1.83,0.746,0.432,0.237,1.19
CGTCCAAGGTCAGCAGGTAAGTGAAAGCGACGTG,2.46,2.83,0.325,-0.0804,2.47,2.54,-0.0164,3.47,1.22,5,3.74,5.27,5.92,2.48,3.94,3.46,2,0.856
ATATCTAGGTAACCAAGTTCAGTGAATGCCGAAC,6.87,6.81,1.28,1.43,1.06,2.01,1.85,0.933,0.953,1.39,1.55,0.963,0.923,0.824,0.83,1.58,0.613,2.63
CCGAGTAGGTTATGGAGCATTCAGGCAACGGTGA,3.11,2.34,-1.14,-0.703,0.952,-0.208,0.0693,0.144,0.512,0.499,0.461,0.362,0.489,0.355,0.308,0.145,0.277,0.244
AATACAGTGTCATCGTAGGCCAGAGTACGCACAG,0.125,1.2,1.33,-0.183,-0.106,0.441,-0.156,0.969,0.337,1.21,0.72,0.907,1.24,0.561,0.84,1.81,-0.754,0.395
ATCTCTAGGTAACCACGTTCAGTGAATGCCGAAC,2.95,2.6,1.15,0.998,0.238,-0.177,0.023,-0.2,0.526,0.324,0.366,0.142,0.288,-0.101,0.112,0.672,0.721,0.344
TTACCAAGGTGAGCTGTGGTCGTTGATCCAACTC,1.27,1.57,0.175,0.327,-0.41,0.219,-0.79,-0.0403,-0.989,1.04,0.173,0.108,-0.154,-0.592,0.152,1.78,-0.136,-0.783
GCGCGGAGGACAAGGTCAGAGCTTTGTCCGTAGA,-0.241,0.514,-1.67,-1.56,0.0737,1.5,-0.325,2.13,-1.01,3.4,2.99,3.09,3.32,0.639,2.43,2.89,1.33,0.885
CCTACTGGGCCAAAGGTCATTGAGTCCAATGCTC,5.06,6.83,0.176,-0.111,2.47,6.16,12.7,5.99,1.14,4.71,4.88,5.8,4.63,1.78,6.07,3.57,0.746,4.9
TTACCAAGGTGAAAGGTCGTTGGTGCACGCCTTG,3.18,5.34,0.205,0.977,2.46,4.31,0.449,6.09,-0.639,3.31,2.87,4.49,1.81,0.82,6.07,3.48,0.937,1.86
ACTAGCAGGCCAAGTTTGGGTCACCCAAACAAAG,0.771,1.58,-0.22,-0.356,0.716,1.08,-0.637,1.89,-1.22,2.06,2.48,2.88,2.18,-0.623,1.45,2.96,1.36,0.196
TCGAGTAGGTTACCAATGGAGCATTCAGCTTTCT,3.08,2.37,-0.0505,-0.361,-0.556,-0.0122,-0.741,-0.35,-0.787,0.629,-0.304,0.18,0.258,0.293,0.319,-0.213,-0.898,-0.759
GCTCAGAGGACAAGGTCAGAGCTTTGTCCGTAGA,0.92,0.924,-1.05,-1.28,0.348,1.74,-0.21,2.17,-0.133,3.78,3.68,3.51,4.41,1.18,2.64,3.08,1.34,0.78
ACAAGCAGGCCAAGTTTGGGTCACTCAAACAAAG,0.823,1.59,-0.817,-0.239,-0.0252,0.706,-0.465,1.56,-0.485,2,2.34,2.8,1.88,-0.286,1.1,2.47,0.738,-0.0153
